Data on 40 compounds can be found in ChEMBL document CHEMBL5308504, “Tm Shift (DSF) assay results for EUbOPEN Chemogenomics Library” (2023).

Several values for one entry are separate records, joined by “and”; a condition that tells them apart may be missing. Equal entries are not always repeated.

The term ΔTm denotes the shift of the melting midpoint relative to a reference.

The target of the experiment is T1, Transcription intermediary factor 1-alpha (Homo sapiens) (UniProt O15164).
T1 sequence (whole entry): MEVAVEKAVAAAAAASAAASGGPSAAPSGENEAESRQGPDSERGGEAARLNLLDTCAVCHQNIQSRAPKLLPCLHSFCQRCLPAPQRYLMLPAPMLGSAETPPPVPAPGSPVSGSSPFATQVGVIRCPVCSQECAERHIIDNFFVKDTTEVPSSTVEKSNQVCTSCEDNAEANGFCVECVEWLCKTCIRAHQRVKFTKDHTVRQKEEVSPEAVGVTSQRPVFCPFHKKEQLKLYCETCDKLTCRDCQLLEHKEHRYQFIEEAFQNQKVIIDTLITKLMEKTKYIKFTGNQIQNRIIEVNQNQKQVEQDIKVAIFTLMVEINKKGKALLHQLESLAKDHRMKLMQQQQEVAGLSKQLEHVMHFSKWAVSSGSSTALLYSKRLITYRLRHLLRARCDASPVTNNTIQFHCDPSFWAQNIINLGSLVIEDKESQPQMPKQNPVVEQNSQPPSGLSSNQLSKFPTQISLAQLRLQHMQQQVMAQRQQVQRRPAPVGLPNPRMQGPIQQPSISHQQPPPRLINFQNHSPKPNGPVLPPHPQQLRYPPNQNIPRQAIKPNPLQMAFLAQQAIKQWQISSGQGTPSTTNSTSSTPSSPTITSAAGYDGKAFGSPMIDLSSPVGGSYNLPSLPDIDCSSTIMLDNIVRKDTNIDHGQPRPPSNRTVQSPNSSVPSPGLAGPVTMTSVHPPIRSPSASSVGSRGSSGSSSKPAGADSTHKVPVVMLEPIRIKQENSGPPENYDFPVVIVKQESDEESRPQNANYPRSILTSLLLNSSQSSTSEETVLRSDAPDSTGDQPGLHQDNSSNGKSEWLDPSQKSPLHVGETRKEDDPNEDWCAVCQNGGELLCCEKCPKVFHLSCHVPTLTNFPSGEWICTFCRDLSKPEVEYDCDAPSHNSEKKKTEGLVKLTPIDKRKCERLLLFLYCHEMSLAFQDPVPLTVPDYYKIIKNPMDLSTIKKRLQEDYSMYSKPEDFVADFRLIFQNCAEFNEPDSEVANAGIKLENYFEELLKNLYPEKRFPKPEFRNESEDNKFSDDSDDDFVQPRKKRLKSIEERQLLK
To be noted: Compound concentration 20.0 uM, Protein concentration 2.0 uM, Result type QC Liability.
Consider `Cc1cccc(CC(=O)N2CCc3c2ccc(-c2cn(C)c4ncnc(N)c24)c3F)n1`, for which the ΔTm is -2.22 °C. Next, `Cn1cncc1-c1cn(-c2cccc(C(=O)Nc3cccc(C(F)(F)F)c3)c2)nn1`: -0.32 °C.

As for `Cc1cc(-c2cnc(N)c3c(-c4ccc5scnc5c4)csc23)n(C)n1`, the thermal shift (ΔTm) was -1.95 °C.

In the case of `CCc1nc(C2CCC2)n2nc(-c3ccccc3)[nH]c(=O)c12`, the ΔTm came to 0.37 °C. Consider `O=C(CCCCCCc1ccccc1)c1ncc(-c2ccccn2)o1`, for which the thermal shift (ΔTm) is -0.23 °C. In the case of `C[C@@]1(Cc2ccc(C#N)cc2)C(=O)N(c2cc(Cl)cc(Cl)c2)c2ncc(C(=O)NC3(c4nc(C5CCC5)no4)CC3)n21`, the thermal shift (ΔTm) was 0.39 °C. On to `O=C(NCCS(=O)(=O)c1ccc(C(F)(F)F)cn1)c1ccc(Cl)cc1`, for which the shift in melting temperature (ΔTm) is -2.42 °C. As to `COc1cc(CN(CCN)C(=O)N[C@@H](C)c2ccccc2)ccc1OCc1ccccc1`, the ΔTm was -0.9 °C. On to `c1ccc(C2CCN(c3cnc4c(N5CCOCC5)nccn34)CC2)cc1`, for which the ΔTm was -1.25 °C. Take `C[C@]12CC[C@@H]3c4ccc(O)cc4CC[C@H]3[C@@H]1C[C@H]1OC(=O)C[C@]12O`: the ΔTm came to 0.49 °C.

For `Nc1nc(-c2nn(Cc3ccccc3F)c3ncccc23)ncc1C1CC1`, the ΔTm was found to be 0.4 °C. Regarding `CN(C)C(=O)Cn1cc(-c2nc(C3(c4ccc(-c5cnc(N)nc5)cc4)CC3)no2)cn1`, the thermal shift (ΔTm) came to 0.32 °C.

For the compound `Cc1cc(Cn2c(N3CC4(CNC4)C3)nc3c(N4CCN(C)CC4)cc(Cl)cc32)cc(C)c1F`, the ΔTm is -0.77 °C. As for `CS(C)(=O)=Nc1ccc(-c2ccc(-c3nc4[nH]c(O[C@@H]5CO[C@H]6[C@@H]5OC[C@H]6O)nc4cc3Cl)cc2)cc1`, the ΔTm amounted to 0.39 °C.

Take `C[C@H](NC(=O)c1cc(Cl)ccc1Oc1ccc(F)cc1)c1ccc(C(=O)O)cc1`: the ΔTm was -0.34 °C.

As for `O=C(O)[C@]1(Cc2cccc(Nc3nccs3)n2)CC[C@@H](Oc2cccc(Cl)c2F)CC1`, the shift in melting temperature (ΔTm) was -1.24 °C. Take `Cc1cc(Cn2c(N3CC4(CNC4)C3)nc3cc(Cl)cc(N4CCN(C)CC4)c32)cc(C)c1F`: the ΔTm turned out to be 0.27 °C. For the compound `N[C@@H]1CCCC[C@H]1Oc1ccc2ncc(-c3cc4ccccc4o3)n2n1`, the thermal shift (ΔTm) was -0.16 °C. Regarding `CNc1nc(Nc2ccc(C(=O)N3CCOCC3)cc2OC)ncc1Cl`, the ΔTm is -2.04 °C. On to `CCC(F)(F)c1cc(N2CCC(S(C)(=O)=O)CC2)nc2sc(C(N)=O)c(N)c12`, for which the thermal shift (ΔTm) was 0.36 °C and -3.9 °C and -0.99 °C.

As to `NCCCc1c(C(=O)O)[nH]c2ccc(C(=O)Nc3ccccc3)cc12`, the ΔTm is -4.02 °C.

Consider `O=C(Nc1ccc(-n2nc(-c3cccnc3)cc2C(F)(F)F)cn1)c1ccc(-c2ccccc2)c(F)c1`, for which the thermal shift (ΔTm) came out at 0.2 °C. For `CCn1c(-c2nonc2N)nc2ccccc21`, the ΔTm was -1.27 °C. In the case of `CC1(C)CCN(C(=O)C2CN(c3c4c(nc5ccnn35)CCNCC4)C2)C1`, the ΔTm turned out to be 0.23 °C. For `CCC(=O)N[C@H]1CC[C@@H](C(=O)N(C)c2ccc(-c3nc4ccccc4o3)cc2)C1`, the shift in melting temperature (ΔTm) is 0.23 °C. In the case of `CC[C@@H](CO)Nc1nc(Nc2cccc(NC(=O)C(C)(C)C)c2)ncc1F`, the ΔTm came to 0.33 °C. On to `O=C1NC(=NCc2cccs2)SC1=Cc1ccc2ncccc2c1`, for which the thermal shift (ΔTm) was -1.13 °C.

With `C[S+](C)[O-]`, the ΔTm was 0 °C (2×) and -2.19 °C. For `Oc1c(-c2cccnc2)cnn1-c1ccccn1`, the ΔTm turned out to be 0.29 °C. As for `C[C@@H]1OCC2(CCN(c3cnc(Sc4ccnc(N)c4Cl)c(N)n3)CC2)[C@@H]1N`, the ΔTm was -0.86 °C. Next, `CS(=O)(=O)NC(=O)CCC/C=C\C[C@H]1C(=O)C[C@@H](O)[C@@H]1/C=C/[C@@H](O)COc1ccccc1`: -0.45 °C. In the case of `O=C(NCCN1CCOCC1)c1ccc2nn(CCOc3ccc(Cl)cc3)cc2c1` it was 0.35 °C; in that of `COc1ccc(CSc2nnc(-c3ccc4ncsc4c3)o2)cc1C(F)(F)F`, -2.33 °C; in that of `CN1CCN(C(=O)c2ccc3cc2OCCOCCNc2ccn4ncc-3c4n2)CC1`, -0.01 °C. Take `Fc1cccc(-n2cnc3c(NCc4nc5c(F)c(F)ccc5[nH]4)nc(N4CCOCC4)nc32)c1`: the ΔTm is -0.44 °C. With `O=C(Nc1ccnc(NC(=O)C2CC2)c1)c1c(Cl)cccc1Cl`, the ΔTm is -3.69 °C. Turning to `O=C(O)CCCCN(CCc1ccccc1OCc1ccc(CCc2ccccc2)cc1)Cc1ccc(C(=O)O)cc1`, the shift in melting temperature (ΔTm) turned out to be 0.09 °C. Take `O=C(O)Cc1cc(I)c(Oc2ccc(O)c(I)c2)c(I)c1`: the shift in melting temperature (ΔTm) is -2.6 °C.

Consider `CCS(=O)(=O)c1cc2cc(C[C@](O)(CC(C)(C)c3ccc(F)cc3C(N)=O)C(F)(F)F)[nH]c2cn1`, for which the ΔTm amounted to 0.37 °C. In the case of `C[C@@H]1Cc2c([nH]c3ccccc23)[C@@H](c2c(F)cc(/C=C/C(=O)O)cc2F)N1CC(C)(C)F`, the ΔTm is -0.62 °C.
